# Vaccinia Venus: vaccinia inhibition (Venus reporter) | Vaccinia virus Venus reporter expression, fluorescence | Potency, µM (titrated, usually from 36.5 µM), without a hit: at the highest dose activity change, negative = inhibition, usual class: inhibitors | 330,000 compounds, 0.46% hits | AID 720580; calls by dose curve; tested in A549 cells; note: nearly all actives have a fitted effect of over 30% in size
# Pf growth 48h: inhibits P. falciparum growth in the first generation, 48 h; P. falciparum luciferase growth in erythrocytes, 48 h; Potency, µM (series often up to 28.7 µM), inactives show top-dose activity change, negative = inhibition, most hits filed as inhibitors; 310,000 compounds, 5.9% hits
#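 Cell-based growth assay: transgenic P. falciparum expressing firefly luciferase, cultured in red cells within RPMI 1640 containing 0.5% w/v Albumax, 24 mM bicarbonate and gentamycin. A drop in luciferase activity indicates inhibition.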
# AMA1 RON2 block: disrupts binding of P. falciparum AMA1 to RON2; AlphaScreen AMA1-biotinylated RON2 peptide binding; Potency, µM (top dose mostly 58.2 µM), without a hit: at the highest dose activity change, negative = inhibition, actives largely listed as inhibitors; 360,000 compounds, 0.2% hits; AID 720542;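 note: 0% = vehicle wells and -100% = peptide control; nearly all actives have a fitted effect of over 45% in size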
#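 AMA1 (3D7) with his tag at 25 nM final met compounds first, then biotinylated RON2 peptide at 25 nM; detection used donor plus acceptor beads, 10 µg/mL apiece, read by AlphaScreen after 30 min at room temperature.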
# Pf growth 96h: P. falciparum growth inhibition at 96 hours; Potency, µM (series often up to 28.7 µM), without a hit: at the top dose activity change, negative = inhibition, hits mostly inhibitors; AID 504834; P. falciparum luciferase reporter growth, 96 h; 320,000 compounds, 6.9% hits
#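 Parasite growth measured via integrated firefly luciferase reporter in P. falciparum. Infected erythrocytes at 2% hematocrit, 0.05% parasitemia final were treated 96 hours at 37 C under 5% CO2, and luminescence was read.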
# VACV mCherry inh: inhibitors of vaccinia virus infection (mCherry reporter signal) | Vaccinia virus mCherry reporter infection, fluorescence | Potency, µM (series often up to 36.5 µM), for the others: top-dose activity change, negative = inhibition, usual class: inhibitors | 310,000 compounds, 0.63% hits; calls by dose curve; tested in A549 cells; note: nearly all actives have a fitted effect of over 35% in size
# Active calls of the source: *; i = inactive; ? = inconclusive; / = not tested or not shown; ! = not confirmed by another sample; [ ] = another dose, or the depositor's remark. Hits are enriched below; roughly 8.7% of the tested compounds scored in any of these assays. Unless noted, calls come from the whole dose curve; as a rule, active = well fitted curve in the direction sought with a large enough effect; inconclusive = small, poorly fitted or top-dose-only effect, or another doubt; inactive = no such curve, though single readings can be large; an effect the other way counts as inactive or inconclusive. Unless noted, % is set by controls: 0 for no effect and ±100 for the full control effect; potency is the fitted concentration of half-maximal effect.
SMILES,Vaccinia Venus,Pf growth 48h,AMA1 RON2 block,Pf growth 96h,VACV mCherry inh
O=C(COC(=O)c1cccnc1)Nc1cccc(Cl)c1,-4%,-16%,-1%,4.7µM*,-1%
Cc1[nH]c2ccccc2c1C(=O)CN1CCCCC1C (stereo not given),-6%,-5%,-7%,15µM*,/
CCOC(=O)c1cnc(-n2nc(C)cc2C)nc1NNc1ncc(-c2ccccc2)cn1,?,3.3µM*,28%,1.7µM*,?
O=C(/C=C\c1ccccc1)NC1CC(=O)N(c2ccccc2)C1 (stereo not given),-5%[7.34 µM],/,/,/,-13%[7.34 µM]
COc1ccc(CN2C(=O)c3cccc4cccc(c34)C2=O)cc1,-1%,?,-15%,87%,i
CCOC(=O)N1CCC(N2CC34C=CC(O3)C(C(=O)Nc3ccc(OCC)cc3)C4C2=O)CC1 (stereo not given),-6%,/,-3%,?,-4%
CCOC(=O)/C(C#N)=C\N(C)C,-2%,8%,15%,10%,-12%
COc1ccc(N2CC(NC(=O)c3ccc4c(c3)OCO4)CC2=O)cc1 (stereo not given),-9%[7.34 µM],/,/,/,-9%[7.34 µM]
CC(O)CNc1ncnc2nc[nH]c12 (stereo not given),/,-34%,5%,-36%,/
C=CCN(CC=C)c1nc2ccccc2nc1C(C#N)C(=O)OCCOC (stereo not given),-9%,10µM*,1%,6.6µM*,/
CC(C)n1cc(CN2CCN(CCc3ccccc3)C(CCO)C2)cn1 (stereo not given),-10%,16%,-14%,15µM*,-3%
COc1ccc(-c2c[n+]3c(n2-c2c(C)n(C)n(-c4ccccc4)c2=O)CCCCC3)cc1,-7%,?,-12%,14%,0%
O=C(Nc1ccc(Cc2ccncc2)cc1)C1CCC(N2C(=O)C3CC=CCC3C2=O)CC1 (stereo not given),-28%,?,4%,/,?
CCOc1ccc(S(=O)(=O)N2CCC(C(=O)N3CCN(Cc4ccccc4)CC3)CC2)cc1,?,9.3µM*,-16%,1%,-24%
COc1ccc(C)cc1S(=O)(=O)N1CCN(c2cccc(Cl)c2)CC1,-4%,/,/,/,5%
COCCCn1c(SCC(=O)N2CCCC(C)C2)nnc1-c1ccco1 (stereo not given),/,-5%,-8%,0.59µM*,/
C=CCn1c(NCc2cc(Cl)ccc2O)nc2ccccc21,?,?,0%,?,-27%
CC(=O)c1cccc(NC(=O)N2CCCC2C(=O)NCc2ccccc2)c1 (stereo not given),-1%,14%,1%,30%,-9%
COc1cccc(CNC(=O)C(Cc2ccccc2)NS(=O)(=O)c2ccc3c(c2)CCN3C(C)=O)c1 (stereo not given),-3%,/,/,/,-11%
CCN(CC)S(=O)(=O)c1ccc(N/N=C/c2ccc(O)cc2)nc1,-4%,-21%,9%,?,?
Cc1cnc(-n2ncc(C(=O)N(C)C3CCOC3)c2-c2cccs2)nc1-c1ccc(F)cc1 (stereo not given),-7%,/,/,/,-13%
O=C(N[C@H]1CP(=O)(Oc2ccccc2)O[C@H](COCc2ccccc2)[C@H]1O)C(Cl)(Cl)Cl (stereo not given in full),-11%,?,-2%,12µM*,i
CC1CCCCN1S(=O)(=O)c1ccc(NC(=O)c2ccco2)cc1 (stereo not given),/,/,5%,13µM*,/
COc1ccc(/C=C2\COc3ccccc3C2=O)c(OC)c1,-19%,?,-15%,9.3µM*,?
CCC(C)NC(=O)CCn1c(-c2ccccc2)cc(C(C)=O)c1C (stereo not given),0%,7%,-2%,?,-8%
SMILES,Vaccinia Venus,Pf growth 48h,AMA1 RON2 block,Pf growth 96h,VACV mCherry inh
Cn1c(=O)c(C(=O)CN2CCc3ccccc32)c(N)n(Cc2ccccc2)c1=O,5%,12µM*,-6%,8.3µM*,-3%
COc1ccc(Cn2c(-c3ccccc3)nc3c(c(=O)c4ccccc4n3C)c2=O)cc1,-4%,-15%,9%,12µM*,i
CC(C)[C@@H](C(=O)NC1CCN(Cc2ccccc2)CC1)N1C(=O)N2CCc3c([nH]c4ccccc34)[C@@]2(C)C1=O,-20%,?,-16%,7.4µM*,-21%
Cc1onc(-c2ccccc2)c1C(=O)OCC(=O)Nc1ccc(Cl)cc1,/,?,16%,-6%,/
Cc1ccsc1C(=O)C1CCCN(Cc2cccc(OCCO)c2)C1 (stereo not given),-12%,-9%,-28%,-20%,-16%
Cc1ccc2c(c1)CN(CCNC(=O)c1cccc(Cn3cccn3)c1)CC(C)O2 (stereo not given),-6%,/,/,/,-6%
CCOC(=O)C(=CNc1cc(Cl)c(-c2ccco2)c(Cl)c1)C(=O)OCC,/,12µM*,-7%,-110%,/
COc1ccccc1NC(=O)c1cccc(S(=O)(=O)N2CCN(Cc3ccccc3)CC2)c1,-3%,?,-6%,12µM*,-2%
CC1(CO)COC2(OC1)C(=O)Nc1ccccc12 (stereo not given),-14%,-20%,5%,?,i
CCOC(=O)C1=C(C)N(C)C(=S)NC1c1c(OCC)ccc2ccccc12 (stereo not given),2%,?,2%,?,-1%
Cc1cc(C)n(-c2nc3ccccc3c(=O)n2OCC(=O)Nc2c(C)cccc2C)n1,-16%,?,3%,13µM*,/
COc1ccc(C2Nc3ccccc3C(=O)N2Cc2ccco2)cc1COc1ccc(NC(C)=O)cc1 (stereo not given),-19%,?,-16%,10µM*,-8%
O=C(CN1C2=NCCN2c2ccccc21)N1CCOCC1,-14%,12%,1%,16%,/
Cc1ccc(O)c(Nc2ncnc3ccc([N+](=O)[O-])cc23)c1,/,?,-13%,-18%,/
Nc1ccc2c(c1)C(=O)C(=O)c1ccccc1-2,3.5µM*,/,-10%,?,/
COc1ccc(CCNC(=O)CCCCn2c(=O)c3ccccc3n(Cc3cc(C)ccc3C)c2=O)cc1OC,0%,/,/,/,7%
COc1cc(OC)c(NC(=O)C(c2ccccc2)N2Cc3ccccc3C2=O)cc1Cl (stereo not given),-18%,/,/,/,-8%
COc1cc(CNC(C)c2ccccc2)cc(Cl)c1OCC(=O)Nc1ccccc1 (stereo not given),?,12µM*,-1%,?,?
COc1ccc(S(=O)(=O)N2CCC(CN3C(=O)c4cccc5cccc(c45)C3=O)CC2)cc1,-4%,?,15%,1.5µM*,-5%
Cc1cccc(NC(=O)COc2ccccc2C(=O)NC(C)c2ccccc2)c1 (stereo not given),?,10%,0%,9.3µM*,-15%
COc1ccc(OC)c(C(O)C2CCCCN2)c1 (stereo not given),-1%,?,-7%,3.3µM*,-11%

# Bioassay records (PubChem BioAssay)
